In the supplement of paper PMC3334620:
Whole data set: some 33,000 sequences, median “E-score (-0.5 to 0.5)” near -0.013, cut for the highest 2% near 0.3. The sample holds the highest values, similar sequences and a random draw of the others, so the mix is not that of the screen.

What follows are sequences tested against T1, Msn1 (UniProt P22148) (assay: PBM E-score (8-mer binding enrichment) (E-score (-0.5 to 0.5)); higher = stronger / more preferred TF binding). Conditions: protein concentration: 200 nM; construct: GST-full length.
T1 sequence: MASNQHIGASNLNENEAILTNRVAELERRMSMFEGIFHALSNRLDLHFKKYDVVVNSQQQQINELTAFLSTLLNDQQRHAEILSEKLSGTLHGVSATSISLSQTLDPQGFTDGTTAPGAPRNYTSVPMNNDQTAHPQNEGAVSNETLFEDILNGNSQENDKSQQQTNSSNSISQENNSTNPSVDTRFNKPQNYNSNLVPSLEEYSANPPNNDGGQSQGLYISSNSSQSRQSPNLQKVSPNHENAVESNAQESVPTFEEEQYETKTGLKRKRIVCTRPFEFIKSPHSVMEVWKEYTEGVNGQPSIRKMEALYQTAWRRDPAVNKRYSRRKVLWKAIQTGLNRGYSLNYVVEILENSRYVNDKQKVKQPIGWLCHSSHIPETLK
Procedure: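 Universal 'all 10-mer' protein binding microarrays (Agilent AMADID 015681) probed with GST-tagged S. cerevisiae TFs (full-length or DBD) made by in vitro transcription/translation (PURExpress), about 100-200 nM. Bound TF was detected with fluorescent anti-GST. Each ungapped 8-mer (which stands for itself and its reverse complement) is scored by the PBM enrichment score (E-score), a modified Wilcoxon-Mann-Whitney statistic from -0.5 to +0.5, computed with the Universal PBM Analysis Suite. Scale: above 0.35 generally sequence-specific binding.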

| Sequence | PBM E-score |
| --- | --- |
| AATGTACC | 0.311 |
| ATTTTGTA | 0.209 |
| CGGATGTA | 0.0259 |
| CTGAGCGA | 0.0585 |
| CCGCTAAG | 0.0391 |
| TAAGACAA | 0.395 |
| TACAGGAA | 0.0582 |
| CACATGTG | -0.149 |
| ATTAGGAA | -0.00879 |
| AACAATAC | 0.158 |
| GCTGTCCC | -0.0712 |
| CAACTTTC | -0.0177 |
| CGCGACAA | 0.304 |
| GCTAGTGA | -0.00743 |
| AGACACAT | 0.197 |
| CTAAATGC | 0.035 |
| ATGTCCTG | 0.487 |
| AGTCAGGC | 0.0431 |
| GAGACATC | 0.265 |
| GTTAGAAA | -0.0269 |
| ACCAGTCA | -0.0816 |
| ACATTTCC | 0.329 |

| Sequence | PBM E-score |
| --- | --- |
| AAAAATGC | 0.0785 |
| CCAAATGA | 0.05 |
| CACGCTTA | 0.0573 |
| GGTCGGTA | 0.0288 |
| AAGTGTCT | 0.257 |
| GAATGTGC | -0.148 |
| CGCGTGTC | 0.344 |
| AGGGACAC | 0.45 |
| AAAATTCA | 0.308 |
| AGCTCACC | -0.141 |
| AATAGGAT | 0.157 |
| ACAAAATA | 0.188 |
| ACATTGTG | 0.207 |
| CGTACTAA | 0.093 |
| AAACAGTA | -0.0344 |
| AACAAGCC | 0.0265 |
| GCACAATA | -0.126 |
| TATTGTGA | 0.0467 |
| AAAAGTCC | 0.467 |
| GAGTCTCA | 0.00041 |
| GTCGGACA | 0.427 |
| GCAAATAC | 0.0266 |

| Sequence | PBM E-score |
| --- | --- |
| AAAACGCC | 0.045 |
| AGGGGCAG | -0.13 |
| CCGTGTCA | 0.121 |
| CCTTTGGC | -0.132 |
| AGATGTCG | 0.0151 |
| AACAAACA | 0.133 |
| CTTTGTAC | 0.322 |
| ACAAAGGT | 0.218 |
| AAGTACGA | 0.133 |
| AGATTAAT | 0.0857 |
| AGGACAAG | 0.472 |
| ACGACAGG | 0.0905 |
| ATGTCTTA | 0.423 |
| AATGTCAG | 0.254 |
| TGTCTAAA | 0.38 |
| AGGTCGCG | 0.0713 |
| ATGACAAT | 0.365 |
| TCACTTCA | -0.0878 |
| TGAGGAAA | 0.0866 |
| ACACAAAC | 0.0132 |
| ACATTTAA | 0.324 |
| CAGTCCTA | 0.0807 |

| Sequence | PBM E-score |
| --- | --- |
| ACGGACCC | -0.221 |
| AATCGAAT | 0.047 |
| ATAAGGAT | 0.161 |
| CTTAGAGA | -0.00262 |
| CGAGGACG | 0.0859 |
| CCTGCAAA | -0.188 |
| GACAAAAC | 0.451 |
| AGTTCGCC | 0.00171 |
| CCGGACAG | 0.227 |
| AGCTTGTC | 0.168 |
| CAAAAAGA | 0.0247 |
| AGTCTTAA | 0.11 |
| ATATGAGA | 0.0596 |
| ACCTCCTG | -0.169 |
| CATTTGTC | 0.485 |
| ATTTTGAA | 0.126 |
| CAACTATG | 0.161 |
| AACATGTC | 0.401 |
| CTCCTAGA | -0.0389 |
| AATATTGT | 0.35 |
| CTAAGTCC | -0.0602 |
